Only some compounds are listed: those with a hit (about 6% of all), similar ones and a draw of the others.
D3 antag: blocks the human D3 dopamine receptor. D3R cells, DiscoveRx beta-arrestin luminescence, antagonist mode; stronger effect = lower value. max response, negative = inhibition, %. actives 2.5% (n = 360,000); in the data active = max response below about -50%; inconclusive = no clear call, values can overlap the other calls; also: % is scaled to controls: 0 for no effect and ±100 for the full control effect
Target sequence (P35462 whole entry, looked up): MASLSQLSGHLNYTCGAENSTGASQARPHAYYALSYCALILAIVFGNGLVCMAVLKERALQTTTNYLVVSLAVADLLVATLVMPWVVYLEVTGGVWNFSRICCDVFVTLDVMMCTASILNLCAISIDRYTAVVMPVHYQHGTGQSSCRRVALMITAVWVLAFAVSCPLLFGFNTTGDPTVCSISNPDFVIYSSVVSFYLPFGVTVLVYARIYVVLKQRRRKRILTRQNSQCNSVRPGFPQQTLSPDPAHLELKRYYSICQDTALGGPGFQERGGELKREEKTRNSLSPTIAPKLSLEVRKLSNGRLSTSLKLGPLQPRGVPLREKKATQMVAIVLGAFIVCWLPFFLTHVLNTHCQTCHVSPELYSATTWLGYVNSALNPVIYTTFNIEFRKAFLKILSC
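Cells plated overnight at 1500 cells/well, then exposed to library compounds with dopamine controls for 90 minutes at 37 degrees C. DiscoveRx reagent added for 30–60 minutes at room temperature; luminescence read, quantitative HTS format.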
D3 ag: agonists of human D3 dopamine receptor | D3R DiscoveRx beta-arrestin cells, luminescence, 90 min | max activation, % | actives 0.58% (n = 410,000); in the data active = max activation above about 30%; also: 0% is about no effect
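Agonist mode: compounds and dopamine controls were applied to plated cells for 90 min at 37 degrees C after an overnight attachment at 1500 cells/well. Luminescent read-out followed 30 - 60 minutes at room temperature with DiscoveRx detection reagent.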
D1 ag: human D1 receptor agonism; HEK293 T-REx D1 cells, calcium flux, agonist mode; activation, % at 2 µM; actives 1% (n = 360,000); AID 504660; in the data active = activation above about 30%; also: 0% is about no effect
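Tetracycline-induced HEK293 TREx D1 cells, force-coupled to calcium signalling, were dye-loaded with a no-wash calcium kit. Compound was pin-added after a 10 s baseline. Fluorescence was read kinetically at 1 cycle/s for 180 s, with calcium rises flagged as agonism.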
D1 antagonist: blocks dopamine activation of the human D1 receptor; P21728; HEK293 TREx D1 cells, calcium flux, dopamine EC80; stronger effect = lower value; activity change, negative = inhibition, % at 10 µM; actives 3.2% (n = 360,000); AID 504652; in the data active = activity change below about -30%; also: % is scaled to controls: 0 for no effect and ±100 for the full control effect
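After overnight tetracycline induction at 30 C, force-coupled D1 HEK293 cells took up a no-wash calcium dye at room temperature. Compounds were added and monitored 180 s, and the response to EC80 dopamine was then recorded.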
D1 potentiator: potentiators of human D1 dopamine receptor. AID 504651. actives 0.036% (n = 360,000). HEK293 TREx D1 cells, calcium flux, dopamine EC20 potentiation. potentiation, % at 10 µM. P21728; in the data active = potentiation above about 30%; also: 0% is about no effect
* = called active by the depositor.

Results for O=C(O)[C@H](O)[C@@H](O)C(=O)O ?
D3 antag: -28; D3 ag: -8; D1 ag: 3; D1 antagonist: 8; D1 potentiator: 1

How did Cc1ccccc1-c1nc(CN2C(=O)CN=C(c3ccccc3)c3ccccc32)c(C)o1 do in these assays?
D3 ag: -15; D1 ag: 0; D1 antagonist: 10; D1 potentiator: 0

How did CN1c2ccccc2C(NCCCCCCC(=O)O)c2ccc(Cl)cc2S1(=O)=O (stereo unspecified) do in these assays?
D3 ag: 9

Results for CCC(c1nnnn1-c1ccc2c(c1)OCCO2)N1CCC2(CC1)C(=O)NCN2c1ccccc1 (stereo unspecified) ?
D3 antag: -51*; D3 ag: -7

How did CCN(CC)CCO[C@H]1CC[C@@]2(C)C(=CC[C@@H]3[C@@H]2CC[C@]2(C)C(=O)CC[C@@H]32)C1 do in these assays?
D3 ag: 34*

Results for CCOc1ccc(NC(=O)Cn2cc(C(=O)c3ccccc3)c3ccccc32)cc1 ?
D3 ag: 3; D1 ag: 1; D1 antagonist: 10; D1 potentiator: 3

What do the screens show for `CN1CCN(CCOC2c3ccccc3CSc3ccc(Cl)cc32)CC1` (stereo unspecified)?
D3 antag: -90*; D3 ag: -33; D1 ag: 30; D1 antagonist: -18; D1 potentiator: -11

Results for COCCNC(=O)c1c(NC(=O)c2ccc(Br)o2)n(Cc2ccccc2)c2nc3ccccc3nc12 ?
D3 antag: -9; D3 ag: 3; D1 ag: 37*; D1 antagonist: -4; D1 potentiator: -2

What do the screens show for `O=C(Nc1ccc(Cl)cc1C(=O)c1ccccc1)c1ccco1`?
D3 antag: -22; D3 ag: -4; D1 ag: 5; D1 antagonist: -33*; D1 potentiator: -5

What do the screens show for `CCOC(=O)c1cccc(C2=C(CNC(=O)c3nccs3)[C@H]3CC[C@@H](C2)N3Cc2ccccc2)c1`?
D3 antag: -57*; D3 ag: -17

What do the screens show for `O=C(Nc1ccccc1-c1ccc(Cl)cc1)c1cccnc1Cl`?
D3 ag: -26

What do the screens show for `CCN(CC(=O)Nc1ccc(NC(C)=O)cc1)C(=O)CSC(c1ccccc1)c1ccccc1`?
D3 antag: 2; D3 ag: -2; D1 ag: 45*; D1 antagonist: -15; D1 potentiator: -3

What do the screens show for `CCOC(=O)c1[nH]ncc1CN1CCCC(C(=O)c2cccc(Cl)c2)C1` (stereo unspecified)?
D3 antag: 1; D3 ag: -15; D1 ag: 43*; D1 antagonist: -13; D1 potentiator: -12

What do the screens show for `COC1CC2C=C(C)C=CC=CC(=O)NC(c3ccccc3)CC=CCCC(O)CC(=O)C2=C1O` (stereo unspecified)?
D3 antag: -85*; D3 ag: 11

What do the screens show for `CC(Cc1ccccc1)NC(N)=O` (stereo unspecified)?
D3 antag: -5; D3 ag: -10; D1 ag: 1; D1 antagonist: -8; D1 potentiator: 0

How did COc1ccc2c3c1O[C@H]1[C@@H](O)C=C[C@H]4[C@@H](C2)NCC[C@@]341 do in these assays?
D3 ag: -15

How did O=C(N/N=C/c1c(O)n(CCc2ccccc2)c(=O)[nH]c1=O)c1ccncc1 do in these assays?
D3 antag: -14; D3 ag: 10; D1 ag: -1; D1 antagonist: -37*; D1 potentiator: 2

How did CCOC(=O)C1(c2ccccc2)CCN(CCC(=O)Nc2ccc(C(=O)OC)cc2)CC1 do in these assays?
D3 antag: -51*; D3 ag: -19; D1 ag: 23; D1 antagonist: -2

Results for COc1ccccc1N1CCN(Cc2cccc(Br)c2)CC1 ?
D3 antag: -100*; D3 ag: -21; D1 ag: -2; D1 antagonist: -27; D1 potentiator: -11

How did C[C@]12CC[C@H]3[C@@H](CCC4=C(Cl)C(=O)CC[C@@]43C)[C@@H]1CC[C@@H]2O do in these assays?
D3 ag: -7

How did O=C(CCN1CC=C(c2ccccc2)CC1)NCc1ccccc1 do in these assays?
D3 antag: -69*; D3 ag: 10

How did COc1ccccc1N1CCN(Cc2cccc(OC)c2O)CC1 do in these assays?
D3 antag: -101*; D3 ag: -10; D1 ag: 2; D1 antagonist: -20; D1 potentiator: -6

How did CN(C)c1cccc(CN2CCN(c3ccccc3)CC2)c1 do in these assays?
D3 antag: -85*; D3 ag: -12

What do the screens show for `Oc1ccc(C[C@H]2NCCc3cc(O)c(O)cc32)cc1O`?
D3 antag: -21; D3 ag: 22; D1 ag: 2; D1 antagonist: -90*; D1 potentiator: -10

What do the screens show for `CC1CN(CCc2ccccc2)CC(C)O1` (stereo unspecified)?
D3 antag: 11; D3 ag: -7; D1 ag: 1; D1 antagonist: 0; D1 potentiator: -4

How did CC1=C(/C=C/c2ccccc2)CCN(C)C1 do in these assays?
D3 antag: -63*; D3 ag: -22; D1 ag: 14; D1 antagonist: -1; D1 potentiator: -4

What do the screens show for `Cc1ccc(Cn2nc(C)c(C=O)c2Cl)cc1`?
D3 antag: 16; D3 ag: -1; D1 ag: 2; D1 antagonist: -36*; D1 potentiator: -5

Results for CCOC(=O)C(NC(=O)CC)(Nc1ccc(C(O)(C(=O)OCC)C(F)(F)F)cc1C)C(F)(F)F (stereo unspecified) ?
D3 antag: 4; D3 ag: 0; D1 ag: 4; D1 antagonist: -1; D1 potentiator: -7

Results for COC(=O)C1=C(c2ccc(Cl)c(C(F)(F)F)c2)C[C@@H]2CC[C@H]1N2C(=O)N1CCC(C)CC1 ?
D3 antag: -50*; D3 ag: -46; D1 ag: 4; D1 antagonist: -20; D1 potentiator: 0

How did CC1=Nc2ccccc2/C1=C/c1c(O)[nH]c(=O)[nH]c1=O do in these assays?
D3 antag: 7; D3 ag: 6; D1 ag: -2; D1 antagonist: 23; D1 potentiator: 0

Results for COc1ccc2c(c1)CC1(CN2C)C(=O)NC(=O)N(c2ccc(C)cc2)C1=O (stereo unspecified) ?
D3 antag: 0; D3 ag: 4; D1 ag: 2; D1 antagonist: 0; D1 potentiator: 12

What do the screens show for `Cc1ccccc1-c1nn2c(=O)cc(CN3CCN(C(=O)COc4ccccc4Cl)CC3)nc2s1`?
D3 ag: -24; D1 ag: -2; D1 antagonist: -35*; D1 potentiator: -3

Results for C[C@@H](N)C(=O)c1ccccc1 ?
D3 ag: -4

Results for COC(=O)C1=C(c2c(C)noc2C)C[C@@H]2CC[C@H]1N2C(=O)N1CCCC1 ?
D3 antag: 6; D3 ag: 58*; D1 ag: 0; D1 potentiator: -4
